This passage reports log2 fold change results from the supplement of paper PMC10849652.

Targets with a hit are over-represented here; the source holds about 7,900 in all. About 0.6% of all pairs of compound and target were hits. Values without a mark were called inactive.

Sequence of UniProt P50897 (P50897 whole entry, looked up): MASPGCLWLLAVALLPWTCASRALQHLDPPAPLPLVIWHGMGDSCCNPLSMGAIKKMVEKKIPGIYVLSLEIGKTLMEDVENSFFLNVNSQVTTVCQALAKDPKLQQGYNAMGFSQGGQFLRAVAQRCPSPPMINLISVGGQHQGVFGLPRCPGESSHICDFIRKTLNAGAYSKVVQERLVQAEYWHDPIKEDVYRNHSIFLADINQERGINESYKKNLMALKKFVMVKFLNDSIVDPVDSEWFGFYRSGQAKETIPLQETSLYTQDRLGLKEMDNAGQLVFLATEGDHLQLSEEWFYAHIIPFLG
Sequence of UniProt O96011 (O96011 whole entry, looked up, change not shown): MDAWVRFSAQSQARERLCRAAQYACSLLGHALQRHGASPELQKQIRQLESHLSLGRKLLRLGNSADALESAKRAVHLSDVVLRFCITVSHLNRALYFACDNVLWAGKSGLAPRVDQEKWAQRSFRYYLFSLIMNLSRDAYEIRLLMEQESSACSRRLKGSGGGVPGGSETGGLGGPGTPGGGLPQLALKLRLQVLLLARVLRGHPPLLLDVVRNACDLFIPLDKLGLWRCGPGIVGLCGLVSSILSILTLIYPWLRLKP
Sequence of UniProt P48556 (P48556 whole entry, looked up): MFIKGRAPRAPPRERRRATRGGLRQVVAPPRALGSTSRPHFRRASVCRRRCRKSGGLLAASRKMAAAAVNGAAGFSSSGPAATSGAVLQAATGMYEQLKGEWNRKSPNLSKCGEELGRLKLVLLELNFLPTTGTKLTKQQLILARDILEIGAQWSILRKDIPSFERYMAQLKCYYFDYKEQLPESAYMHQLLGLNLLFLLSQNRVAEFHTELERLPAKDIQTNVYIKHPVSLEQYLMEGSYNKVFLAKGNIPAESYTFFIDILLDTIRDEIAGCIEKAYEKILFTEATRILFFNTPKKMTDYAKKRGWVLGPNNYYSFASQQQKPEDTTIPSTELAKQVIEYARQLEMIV
Sequence of UniProt P62136 (P62136 whole entry, looked up): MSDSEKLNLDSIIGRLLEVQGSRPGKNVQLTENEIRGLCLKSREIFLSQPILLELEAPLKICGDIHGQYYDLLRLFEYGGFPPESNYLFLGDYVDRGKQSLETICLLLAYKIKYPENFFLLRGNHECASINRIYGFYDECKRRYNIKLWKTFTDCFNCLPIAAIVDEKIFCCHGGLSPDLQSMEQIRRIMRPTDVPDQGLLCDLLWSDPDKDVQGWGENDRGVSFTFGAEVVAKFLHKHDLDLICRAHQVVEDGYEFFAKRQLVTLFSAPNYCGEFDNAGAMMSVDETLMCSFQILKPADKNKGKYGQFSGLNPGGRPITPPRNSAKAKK
Sequence of UniProt Q7Z7A4 (Q7Z7A4 whole entry, looked up): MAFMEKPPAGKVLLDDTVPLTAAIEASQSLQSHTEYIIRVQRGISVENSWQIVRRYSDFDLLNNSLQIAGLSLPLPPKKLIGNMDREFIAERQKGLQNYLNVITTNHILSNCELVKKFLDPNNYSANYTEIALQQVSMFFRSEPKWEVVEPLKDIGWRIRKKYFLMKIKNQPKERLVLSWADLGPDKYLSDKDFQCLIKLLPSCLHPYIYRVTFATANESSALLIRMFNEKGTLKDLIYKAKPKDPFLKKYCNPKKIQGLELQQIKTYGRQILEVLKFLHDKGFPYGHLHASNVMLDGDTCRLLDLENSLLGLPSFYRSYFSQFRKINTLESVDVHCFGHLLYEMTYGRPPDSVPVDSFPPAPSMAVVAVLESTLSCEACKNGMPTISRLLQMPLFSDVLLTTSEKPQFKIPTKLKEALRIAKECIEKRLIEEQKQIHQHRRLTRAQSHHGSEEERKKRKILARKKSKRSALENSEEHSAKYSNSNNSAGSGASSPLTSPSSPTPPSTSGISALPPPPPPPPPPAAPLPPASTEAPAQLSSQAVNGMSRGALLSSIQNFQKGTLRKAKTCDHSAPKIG
Sequence of UniProt P53609 (P53609 whole entry, looked up): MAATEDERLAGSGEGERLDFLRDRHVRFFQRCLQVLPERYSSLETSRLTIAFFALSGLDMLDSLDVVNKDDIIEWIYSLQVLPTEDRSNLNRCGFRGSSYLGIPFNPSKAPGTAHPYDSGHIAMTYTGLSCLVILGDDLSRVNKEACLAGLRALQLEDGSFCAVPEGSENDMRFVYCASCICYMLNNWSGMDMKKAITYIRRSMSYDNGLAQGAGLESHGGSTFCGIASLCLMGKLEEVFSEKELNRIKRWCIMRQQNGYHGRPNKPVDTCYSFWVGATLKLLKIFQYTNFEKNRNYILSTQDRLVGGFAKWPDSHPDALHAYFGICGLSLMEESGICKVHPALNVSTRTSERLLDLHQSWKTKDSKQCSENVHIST
Sequence of UniProt P15735 (P15735 whole entry, looked up): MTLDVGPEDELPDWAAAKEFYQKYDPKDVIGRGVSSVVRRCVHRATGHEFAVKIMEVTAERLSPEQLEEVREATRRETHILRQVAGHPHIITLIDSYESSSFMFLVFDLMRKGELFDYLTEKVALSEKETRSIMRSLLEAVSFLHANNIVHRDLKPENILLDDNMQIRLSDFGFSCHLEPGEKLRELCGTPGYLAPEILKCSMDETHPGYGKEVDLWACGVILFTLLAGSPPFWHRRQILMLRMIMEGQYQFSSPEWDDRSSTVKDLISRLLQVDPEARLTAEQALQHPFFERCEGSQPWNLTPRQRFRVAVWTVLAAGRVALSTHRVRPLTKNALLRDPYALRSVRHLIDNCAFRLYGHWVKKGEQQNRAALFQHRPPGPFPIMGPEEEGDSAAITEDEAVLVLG
Sequence of UniProt Q8NAV1 (Q8NAV1 whole entry, looked up): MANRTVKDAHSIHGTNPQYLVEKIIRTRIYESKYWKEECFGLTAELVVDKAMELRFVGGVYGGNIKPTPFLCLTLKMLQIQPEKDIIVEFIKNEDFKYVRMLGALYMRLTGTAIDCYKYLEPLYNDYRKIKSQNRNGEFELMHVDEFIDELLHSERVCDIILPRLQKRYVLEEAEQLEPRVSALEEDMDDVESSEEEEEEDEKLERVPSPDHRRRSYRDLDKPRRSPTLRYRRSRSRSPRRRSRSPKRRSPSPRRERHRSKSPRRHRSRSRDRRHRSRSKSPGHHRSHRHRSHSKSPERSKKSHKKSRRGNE
Sequence of UniProt Q15173 (Q15173 whole entry, looked up): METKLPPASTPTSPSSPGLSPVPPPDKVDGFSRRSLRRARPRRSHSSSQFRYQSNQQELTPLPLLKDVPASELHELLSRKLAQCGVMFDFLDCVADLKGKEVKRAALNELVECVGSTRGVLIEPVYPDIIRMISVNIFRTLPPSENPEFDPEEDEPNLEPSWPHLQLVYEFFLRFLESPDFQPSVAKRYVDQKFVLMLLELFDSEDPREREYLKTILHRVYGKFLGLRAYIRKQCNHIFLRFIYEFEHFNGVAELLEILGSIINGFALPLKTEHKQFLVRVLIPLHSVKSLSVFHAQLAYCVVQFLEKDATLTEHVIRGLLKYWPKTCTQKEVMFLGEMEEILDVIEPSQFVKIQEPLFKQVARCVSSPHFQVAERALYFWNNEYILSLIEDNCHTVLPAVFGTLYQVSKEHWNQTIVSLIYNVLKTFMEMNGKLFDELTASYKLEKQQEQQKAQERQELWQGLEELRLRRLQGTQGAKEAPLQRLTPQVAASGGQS
Sequence of UniProt Q8TCG2 (Q8TCG2 whole entry, looked up): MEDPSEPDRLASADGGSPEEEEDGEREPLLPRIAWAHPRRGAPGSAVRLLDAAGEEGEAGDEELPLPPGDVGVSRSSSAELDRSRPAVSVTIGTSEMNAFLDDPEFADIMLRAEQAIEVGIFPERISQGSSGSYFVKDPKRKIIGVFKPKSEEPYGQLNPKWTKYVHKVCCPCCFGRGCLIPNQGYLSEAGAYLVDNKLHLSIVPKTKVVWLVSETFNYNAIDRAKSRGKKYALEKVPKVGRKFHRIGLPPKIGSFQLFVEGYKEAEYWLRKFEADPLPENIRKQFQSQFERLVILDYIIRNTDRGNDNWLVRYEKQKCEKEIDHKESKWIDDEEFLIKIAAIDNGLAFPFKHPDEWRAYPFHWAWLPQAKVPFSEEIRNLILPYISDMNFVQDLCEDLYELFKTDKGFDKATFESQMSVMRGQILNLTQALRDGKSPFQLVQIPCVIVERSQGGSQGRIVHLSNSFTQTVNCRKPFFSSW
Sequence of UniProt Q96A00 (Q96A00 whole entry, looked up): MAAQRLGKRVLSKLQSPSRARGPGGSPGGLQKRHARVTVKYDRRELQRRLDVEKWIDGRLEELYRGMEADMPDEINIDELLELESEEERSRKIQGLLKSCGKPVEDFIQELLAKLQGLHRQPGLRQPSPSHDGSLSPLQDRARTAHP

Compound in this experiment: c1cn2cc(-c3ccc4cn[nH]c4c3)nc(Nc3ccc(N4CCOCC4)cc3)c2n1 [entospletinib]
Kind of experiment: log2 fold change, soluble protein after heating vs DMSO (PISA); higher = thermal stabilisation; K562 cells, 10 uM, 30 min; active = over 0.2 and 3.5 SD of the protein, either way, in both replicates (recomputed). In outline:
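K562 cells (2×10^6 cells/mL) were treated with 10 μM compound for 30 min, and aliquots were heated for 3 min over 48°C-58°C. Pooled aliquots were extracted in PBS with 0.5% NP-40 at 4°C, and the supernatant after 21,000xg for 90 min was measured by TMTpro 16plex LC-MS/MS with channel sums equalised. Reported thermal stability, relative to control samples and from duplicates, is a log2 fold change.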
PPT1 (UniProt P50897): the log2 fold change is 0.057.
The result for PDE4DIP isoform 4 (UniProt Q5VU43) reads 0.018.
The result for PPP1CA (UniProt P62136) reads 0.037; that for PI4K2B (UniProt Q8TCG2), -0.005.
The result for PMM1 (UniProt Q92871) reads -0.415 (active); that for PYGL (UniProt P06737), -0.088; that for PRKCG (UniProt P05129), 0.044.
Turning to PHKG2 (UniProt P15735), the log2 fold change is -0.279 (active).
The value for PSMD8 (UniProt P48556) was 0.012; that for PARG (UniProt Q86W56) was -0.015; that for PDS5A (UniProt Q29RF7) was 0.039.
The result for PPP1R14A (UniProt Q96A00) reads 0.
The value for PPIL4 (UniProt Q8WUA2) was 0.035.
Regarding PSMB6 (UniProt P28072), the log2 fold change is 0.008.
The result for PRKCA (UniProt P17252) reads -0.054; that for PRCP (UniProt P42785), -0.062; that for PRPF38A (UniProt Q8NAV1), 0.036.
The value for PPP2R5B (UniProt Q15173) was -0.321; that for PEF1 (UniProt Q9UBV8) was 0.023; that for PEX11B (UniProt O96011) was -0.082.
The result for PGGT1B (UniProt P53609) reads -0.037.
Turning to PXK (UniProt Q7Z7A4), the log2 fold change was 0.009.
The result for PNPLA2 (UniProt Q96AD5) reads -0.056; that for POLR2M (UniProt P0CAP2), -0.059.
